The source of these data is PubChem BioAssay (NCI).

About 79,000 compounds went through this panel and 15% of them were active in at least one assay; those are over-represented in the sample as a whole. Values without a mark were called inactive. Calls of active or inactive are those of the source. Rule as the data show it: active = growth inhibition above about 70%; inactive = the rest.

This assay is described as follows: NCI Yeast Anticancer Drug Screen. Data for the mec2-1 strain (AID 157). To be noted: S. cerevisiae mec2-1 strain, at 50.0 µM, stronger effect = higher value. As to the method:
Growth inhibition of yeast strains with defined genetic alterations is measured as a screen for potential anti-cancer activity. Selected strains with alterations in DNA damage repair or cell cycle control were exposed to compounds and growth inhibition was measured relative to vehicle treated controls. The strain used in this assay is mec2-1
With `COC(=O)C(C(=O)C(=O)NC1Nc2ccc(C)cc2S1)c1nc2ccc(Cl)cc2[nH]c1=O` (stereo not given), the growth inhibition was -12.3%.

Regarding `OCCN(CCO)C(CO)(CO)CO`, the growth inhibition is -12.8%.

On to `Cc1ccc(CNc2cc(C)ccn2)cc1`, for which the growth inhibition is 23.9%.

Take `O=C1c2ccccc2-c2c1c1ccccc1c(=O)n2-c1cccnc1`: the growth inhibition is 6.95%.

`COc1ccc(-c2coc3c4c(ccc3c2=O)OCO4)cc1OC`: the growth inhibition was -13.4%.

For `ClCCOC(OCCCl)OCCCl`, the growth inhibition was -28.3%.

With `Cc1ccc2nc3c(nc2c1)-c1cccc2cccc-3c12`, the growth inhibition is -43%.

`Cc1cccc(C)c1NC(=S)N(C)C`: the growth inhibition is -7.3%.

In the case of `CC(=O)C(C(C)=O)c1ccccc1`, the growth inhibition was 2.7%.

For `Cn1/c(=N/Sc2nnnn2-c2ccccc2)sc2ccccc21`, the growth inhibition was -13.9%.

Turning to `CC/C(=C\c1cccc([N+](=O)[O-])c1)C(=O)O`, the growth inhibition is -25.6%.

As to `CC1=NOC(=O)C1C(C)(C)C1C(=O)ON=C1C` (stereo not given), the growth inhibition was -0.7%.

On to `O=C1c2cccnc2-c2nccc3ccnc1c23`, for which the growth inhibition is 58.8%.

On to `c1ccc(-c2nc3ccc4ccccc4c3nc2-c2ccccc2)cc1`, for which the growth inhibition is -35.2%.

With `CCCCCCCCCCCC(=O)CCCCC`, the growth inhibition was -17.1%.

`Nc1cc(S(=O)(=O)c2ccc(O)c(N)c2)ccc1O`: the growth inhibition was -0.85%.

As for `CC1OC23CCCCC2C(C#N)(C#N)C1(C#N)C(=N)O3` (stereo not given), the growth inhibition was 9.5%.

Turning to `COc1cc(/C=N\Nc2ccccc2[N+](=O)[O-])cc(OC)c1OC`, the growth inhibition was -25.4%.

Regarding `O=C1c2ccccc2C(=O)c2c1cccc2N1C(=O)C=CC1=O`, the growth inhibition is 37.9%.

With `O=C(O)c1cn(C2CC2)c2cc(N3CCNCC3)c(F)cc2c1=O`, the growth inhibition is -6.4%.

Consider `Cc1ccc(-c2noc(C)n2)cc1`, for which the growth inhibition is 13.2%.

As to `O=C1CCC2CN3CCc4c([nH]c5ccccc45)C3CC2C1` (stereo not given), the growth inhibition was 14.4%.

For the compound `CCOC(=O)c1sc(N)c(C(=O)OCC)c1C`, the growth inhibition is -46.8%.

For the compound `O=C(/C=C(\[O-])c1ccccc1)CCCCCCC(=O)/C=C(\[O-])c1ccccc1.O=C(/C=C(\[O-])c1ccccc1)CCCCCCC(=O)/C=C(\[O-])c1ccccc1.O=C(/C=C(\[O-])c1ccccc1)CCCCCCC(=O)/C=C(\[O-])c1ccccc1.[La+3].[La+3]`, the growth inhibition was -8.75%.

Take `CCOc1ccc(/C=C(/C#N)C(N)=O)cc1`: the growth inhibition is -8.1%.

As to `COc1ccc(-c2coc3ccc4ccccc4c3c2=O)cc1OC`, the growth inhibition was -15.1%.

Consider `COc1cc(/C=N\NC(=O)OC(C)(C)C)cc(OC)c1OC`, for which the growth inhibition was -17.4%.

As to `CCCCC1C(=O)N(c2ccc(S(=O)(=O)Nc3ccccn3)cc2)N(c2ccc(O)c(C(=O)O)c2)C1=O` (stereo not given), the growth inhibition is 23.7%.

For the compound `CC(=Nc1ccncc1)C(C)=Nc1ccncc1`, the growth inhibition is 93.6% (active).

Regarding `CCN(CC)CCN(C)CC(=O)Nc1ccccc1C`, the growth inhibition is 6.3%.

As to `CC(=O)NS(=O)(=O)c1ccc2sc(C)nc2c1`, the growth inhibition was -22.6%.

As to `C[N+](C)(C)CN1C(=O)c2ccccc2C1=O`, the growth inhibition was -29.2%.

Turning to `O=C1c2ccccc2C(=O)N1/N=C/c1cc(Cl)cc(Cl)c1O`, the growth inhibition is -17.4%.

Turning to `C=CCNC1=C2C[C@@H](C)C[C@@H](OC)[C@@H](OC(=O)CCCN)[C@H](C)/C=C(\C)[C@@H](OC(N)=O)[C@H](OC)/C=C\C=C(/C)C(=O)NC(=CC1=O)C2=O`, the growth inhibition is -0.55%.

As to `CCCCCCCCCC(O)CC(=O)c1c(O)cccc1O` (stereo not given), the growth inhibition is 77.2% (active).

For the compound `COc1ccc(/C=N/N2C(=O)c3ccccc3C2=O)cc1OC`, the growth inhibition was 1.2%.

Regarding `O=C(CCCCCCCCCCBr)OCc1ccccc1`, the growth inhibition is -40%.

As for `COc1ccc(/C=C2/NC(=S)N=C2Cl)cc1`, the growth inhibition is -21.8%.

In the case of `O=C1OC(=O)C2C1OC1C(=O)OC(=O)C12` (stereo not given), the growth inhibition was -33.1%.

`O=C1CC(c2ccccc2)NCCCCN2CC(CN1)C(C(O)c1ccccc1)C2=O` (stereo not given): the growth inhibition is -34.8%.
